Laboratory results reported in PubChem BioAssay AID1159580 (chemical genetic matrix, 2015).
“And” between values parts separate entries of the source, which are not always exact repeats. Equal values may be shown once. About 2,000 (36%) of roughly 5,500 compounds were called active. Another 18% or so got no clear call; they are omitted. Cut-off read from the data, not from the text of the source: active = normalized growth mostly below about 0.91 (no sharp cut-off); inconclusive = no clear call, values can overlap the other calls; inactive = mostly above about 0.92. This is one part of the list.

Test: chemical genetic growth profiling, strain panel (AID 1159580);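 note: tested at 20 µM; growth read once vehicle control cultures reached saturation at 30 °C; 1 = growth at the plate median or of vehicle wells; lower values mean less growth of the strain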
Settings: S. cerevisiae deletion strains, growth OD
[1] = locus YAL040C, strain CLN3, active compounds read low
[2] = locus YER002W, strain NOP16, active compounds read low
[3] = locus YGR078C, strain PAC10, active compounds read low
[4] = locus YMR263W, strain SAP30, active compounds read low
[5] = locus YMR307W, strain GAS1, active compounds read low
[6] = locus YNL175C, strain NOP13, active compounds read low
[7] = locus YNL197C, strain WHI3, active compounds read low
[8] = locus YNL224C, strain SQS1, active compounds read low
[9] = locus YNL322C, strain KRE1, active compounds read low
[10] = locus YOR083W, strain WHI5 (second series), active compounds read low
[11] = locus YPL055C, strain LGE1, active compounds read low

Measured: normalized growth

O=C1C=CC(=O)C=C1
inactive: [1] 0.986 | [2] 1 | [3] 0.912 | [4] 1 | [5] 1.04 | [6] 1.02 | [7] 1.05 | [8] 1 | [9] 0.99 | [10] 1.01 | [11] 0.979

CC(=O)O[C@H]1CC2(C)[C@@H](C[C@@H](O)[C@H]3[C@@]4(C)CC[C@@H](O)[C@@H](C)[C@@H]4CC[C@@]32C)C1=C(CCC=C(C)C)C(=O)O (stereo not given in full)
inactive: [1] 1.02 | locus YCL061C, strain MRC1 (second series), active compounds read low 1.01 | locus YDR150W, strain NUM1, active compounds read low 1.02 | locus YDR363W, strain ESC2, active compounds read low 1.02 | [2] 1.04 | [3] 1.03 | [6] 1 | [7] 1 | [8] 0.974 | [9] 1.01 | [10] 0.996 | locus YPL241C, strain CIN2, active compounds read low 1.01

COc1c2c(cc3occ(-c4ccc5c(c4)OCO5)c(=O)c13)OC(C)(C)C=C2
inactive: locus YAL013W, strain DEP1, active compounds read low 0.989 | locus YAL021C, strain ccr4, active compounds read low 1 | locus YAL026C, strain drs2, active compounds read low 0.975 | locus YAL030W, strain snc1, active compounds read low 0.997 | locus YBL061C, strain skt5, active compounds read low 0.969 | locus YBR009C, strain hhf1, active compounds read low 0.966 | locus YBR021W, strain FUR4, active compounds read low 0.973 | locus YBR023C, strain chs3, active compounds read low 0.967 | locus YBR171W, strain sec66, active compounds read low 0.988 | locus YBR229C, strain ROT2, active compounds read low 0.987 | locus YBR231C, strain swc5, active compounds read low 0.989 | locus YBR279W, strain paf1, active compounds read low 1.03 | locus YCL011C, strain gbp2, active compounds read low 0.985 | locus YCL016C, strain dcc1, active compounds read low 0.994 | locus YCL029C, strain bik1, active compounds read low 0.961 | locus YCL061C, strain MRC1, active compounds read low 0.996 | locus YCL069W, strain vba3, active compounds read low 1 | locus YCR088W, strain abp1, active compounds read low 0.995 | locus YDL005C, strain med2, active compounds read low 1 | locus YDL035C, strain GPR1, active compounds read low 0.95 | locus YDL040C, strain nat1, active compounds read low 1.01 | locus YDL074C, strain BRE1, active compounds read low 0.901 | locus YDL101C, strain DUN1, active compounds read low 0.98 | locus YDL185W, strain tfp1, active compounds read low 0.943 | locus YDL192W, strain arf1, active compounds read low 0.918 | locus YDR001C, strain nth1, active compounds read low 0.994 | locus YDR069C, strain doa4, active compounds read low 0.991 | locus YDR101C, strain arx1, active compounds read low 0.925 | locus YDR137W, strain rgp1, active compounds read low 0.964 | locus YDR159W, strain sac3, active compounds read low 1.02 | locus YDR162C, strain NBP2, active compounds read low 0.993 | locus YDR195W, strain ref2 1.11 | locus YDR297W, strain sur2, active compounds read low 0.995 | locus YDR318W, strain mcm21, active compounds read low 0.962 | locus YDR334W, strain swr1, active compounds read low 1.01 | locus YDR335W, strain msn5, active compounds read low 1.02 | locus YDR388W, active compounds read low 0.973 | locus YDR502C, strain sam2, active compounds read low 0.926 | locus YEL003W, strain gim4, active compounds read low 1 | locus YEL037C, strain rad23, active compounds read low 1 | locus YEL061C, strain CIN8 (second series), active compounds read low 1.01 | locus YEL061C, strain CIN8, active compounds read low 0.992 | locus YER015W, strain faa2, active compounds read low 1 | locus YER016W, strain bim1, active compounds read low 1 | locus YER110C, active compounds read low 0.983 | locus YER111C, strain swi4, active compounds read low 1.01 | locus YER155C, strain BEM2 (second series), active compounds read low 0.936 | locus YER155C, strain BEM2, active compounds read low 0.992 | locus YER167W, strain BCK2, active compounds read low 0.984 | locus YFR010W, strain ubp6, active compounds read low 0.989 | locus YGL078C, strain dbp3, active compounds read low 0.929 | locus YGL167C, strain pmr1, active compounds read low 1 | locus YGL173C, strain kem1, active compounds read low 0.996 | locus YGL227W, strain vid30, active compounds read low 1 | locus YGL240W, strain doc1, active compounds read low 0.998 | locus YGL248W, strain PDE1, active compounds read low 0.998 | locus YGL253W, strain hxk2, active compounds read low 0.936 | [3] 0.982 | locus YGR135W, strain pre9, active compounds read low 0.98 | locus YGR252W, strain gcn5, active compounds read low 0.983 | locus YHR013C, strain ard1, active compounds read low 0.986 | locus YHR027C, strain rpn1, active compounds read low 0.993 | locus YHR030C, strain SLT2, active compounds read low 0.992 and 1.01 | locus YHR079C, strain IRE1 (second series), active compounds read low 0.952 | locus YHR079C, strain IRE1, active compounds read low 0.983 | locus YHR094C, strain hxt1, active compounds read low 0.977 | locus YHR129C, strain ARP1, active compounds read low 0.988 | locus YHR200W, strain rpn10, active compounds read low 0.949 | locus YIL066C, strain RNR3, active compounds read low 0.965 | locus YIL073C, strain SPO22, active compounds read low 0.941 | locus YIL125W, strain kgd1, active compounds read low 0.96 | locus YIR030C, strain dcg1, active compounds read low 0.97 | locus YJL092W, strain hpr5, active compounds read low 0.99 | locus YJL095W, strain BCK1 (second series), active compounds read low 0.997 | locus YJL095W, strain BCK1, active compounds read low 0.981 and 1.01 | locus YJL115W, strain asf1, active compounds read low 1.02 | locus YJL129C, strain trk1, active compounds read low 0.937 | locus YJL134W, strain LCB3, active compounds read low 0.992 | locus YJL154C, strain vps35, active compounds read low 1.02 | locus YJL164C, strain tpk1, active compounds read low 0.981 | locus YJL166W, strain qcr8, active compounds read low 0.973 | locus YJL168C, strain set2, active compounds read low 0.972 | locus YJL187C, strain SWE1 (second series), active compounds read low 0.975 | locus YJL187C, strain SWE1, active compounds read low 1 | locus YJR043C, strain POL32, active compounds read low 0.999 | locus YJR066W, strain TOR1, active compounds read low 0.955 | locus YJR075W, strain HOC1, active compounds read low 0.976 | locus YKL009W, strain mrt4, active compounds read low 0.885 | locus YKL068W, active compounds read low 0.959 | locus YKL085W, strain MDH1 (second series), active compounds read low 0.965 | locus YKL085W, strain MDH1, active compounds read low 0.965 | locus YKL160W, strain elf1, active compounds read low 0.965 | locus YKL190W, strain CNB1, active compounds read low 0.984 | locus YKR026C, strain gcn3, active compounds read low 0.999 | locus YKR091W, strain srl3, active compounds read low 1 | locus YLL001W, strain dnm1, active compounds read low 0.989 | locus YLL026W, active compounds read low 1 | locus YLL041C, strain sdh2, active compounds read low 0.996 | locus YLR027C, strain aat2, active compounds read low 0.971 | locus YLR039C, strain RIC1, active compounds read low 0.939 | locus YLR058C, strain SHM2, active compounds read low 1 | locus YLR102C, strain apc9, active compounds read low 0.963 | locus YLR113W, strain HOG1, active compounds read low 0.995 | locus YLR221C, strain rsa3, active compounds read low 0.948 | locus YLR258W, strain gsy2, active compounds read low 0.989 | locus YLR262C, strain YPT6 (second series), active compounds read low 0.94 | locus YLR262C, strain YPT6, active compounds read low 0.937 | locus YLR268W, strain sec22, active compounds read low 0.905 | locus YLR320W, strain mms22, active compounds read low 0.928 | locus YLR330W, strain CHS5, active compounds read low 0.981 | locus YLR342W, strain FKS1 (second series), active compounds read low 0.963 | locus YLR342W, strain FKS1, active compounds read low 0.989 | locus YLR357W, strain rsc2, active compounds read low 1.02 | locus YLR370C, strain arc18, active compounds read low 1 | locus YLR371W, strain rom2, active compounds read low 0.944 | locus YLR384C, strain iki3, active compounds read low 1.01 | locus YLR418C, strain cdc73, active compounds read low 0.87 | locus YML016C, strain PPZ1, active compounds read low 1 | locus YML032C, strain rad52, active compounds read low 0.999 | locus YML120C, strain ndi1, active compounds read low 0.987 | locus YML124C, strain tub3, active compounds read low 0.979 | locus YMR058W, strain fet3, active compounds read low 0.987 | locus YMR078C, strain ctf18, active compounds read low 0.986 | locus YMR125W, strain sto1, active compounds read low 1.01 | locus YMR129W, active compounds read low 1.01 | locus YMR205C, strain PFK2, active compounds read low 0.946 | locus YMR223W, strain ubp8, active compounds read low 0.97 | locus YMR231W, strain pep5, active compounds read low 1.01 | [4] 0.97 | [5] 1.05 | locus YNL067W, strain RPL9B, active compounds read low 0.986 | locus YNL128W, strain TEP1, active compounds read low 0.943 | locus YNL153C, strain GIM3, active compounds read low 0.993 | locus YNL183C, strain NPR1, active compounds read low 0.933 | locus YNL209W, strain ssb2, active compounds read low 1.02 | locus YNL233W, strain BNI4, active compounds read low 0.954 | locus YNL248C, strain rpa49, active compounds read low 0.963 | locus YNL250W, strain rad50, active compounds read low 0.925 | locus YNL271C, strain bni1, active compounds read low 0.98 | locus YNL298W, strain CLA4, active compounds read low 0.962 | locus YNL307C, strain MCK1, active compounds read low 0.952 | locus YNL322C, strain KRE1 (second series), active compounds read low 1.02 | locus YNR049C, strain mso1, active compounds read low 1 | locus YNR052C, strain pop2, active compounds read low 0.99 | locus YOL012C, strain htz1 1.17 | locus YOL147C, strain pex11, active compounds read low 0.949 | locus YOR001W, strain rrp6, active compounds read low 0.957 | locus YOR061W, strain CKA2, active compounds read low 0.997 | locus YOR069W, strain VPS5, active compounds read low 0.991 | locus YOR070C, strain gyp1, active compounds read low 0.992 | locus YOR080W, strain dia2, active compounds read low 1.02 | locus YOR083W, strain WHI5, active compounds read low 0.961 | locus YOR106W, strain vam3, active compounds read low 0.975 | locus YOR136W, strain idh2, active compounds read low 0.958 | locus YOR144C, strain elg1, active compounds read low 0.984 | locus YOR231W, strain MKK1, active compounds read low 1.02 | locus YOR265W, strain rbl2, active compounds read low 0.999 | locus YOR270C, strain vph1, active compounds read low 0.817 | locus YOR290C, strain snf2, active compounds read low 0.91 | locus YOR316C, strain cot1, active compounds read low 0.986 | locus YPL051W, strain arl3, active compounds read low 0.973 | [11] 0.926 | locus YPL078C, strain atp4, active compounds read low 0.952 | locus YPL106C, strain sse1, active compounds read low 1.02 | locus YPL240C, strain hsp82, active compounds read low 0.997 | locus YPL256C, strain CLN2, active compounds read low 0.997 | locus YPR119W, strain clb2, active compounds read low 0.964 | locus YPR141C, strain kar3, active compounds read low 0.979 | locus YPR163C, strain tif3, active compounds read low 0.978 | locus YPR167C, strain met16, active compounds read low 0.956 | strain wtn01, active compounds read low 0.911
active: locus YDR392W, strain spt3, active compounds read low 0.644 | locus YGL086W, strain mad1, active compounds read low 0.889 | locus YHR142W, strain chs7, active compounds read low 0.857 | locus YKR001C, strain vps1, active compounds read low 0.895 | locus YNL071W, strain lat1, active compounds read low 0.89 | locus YOR184W, strain ser1, active compounds read low 0.795
